# Reference: PubChem BioAssay (NCATS)
# “And” between values parts separate entries of the source, which are not always exact repeats. Equal entries are not always repeated. A number with no mark means an inactive call. Results filed as inconclusive are left out. A call without a number means that no potency is given here. The source made the active and inactive calls. Unless noted, the call rests on the fitted dose curve; in most records, active means well fitted curve in the direction sought with a large enough effect; inconclusive means small, poorly fitted or top-dose-only effect, or another doubt; inactive means no such curve, though single readings can be large; an effect the other way counts as inactive or inconclusive.
# Legend:
# C33A = test: Primary qHTS to identify gynecologic anti-cancer compounds using libraries of approved drugs and bioactive compounds (AID 1345084); conditions: Gynecologic cancer cell panel viability, ATPlite luminescence, 48 h; series mostly up to 57.5 µM; further: nearly all actives have a fitted effect of over 55% in size; further: potency means the concentration at half of the fitted maximal effect
# Procedure, shortened: (§1)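 48 h compound exposure at 37 C, 5% CO2; five-point qHTS. ATPlite luminescence readout of cell ATP.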
# CASKI = test: as above; conditions: Gynecologic cancer cell panel viability, ATPlite luminescence, 48 h; series mostly up to 57.5 µM
# Procedure, shortened: as §1
# HeLa = test: as above; conditions: Gynecologic cancer cell panel viability, ATPlite luminescence, 48 h; series mostly up to 57.5 µM
# Procedure, shortened: as §1
# Hek293T = test: as above; conditions: Gynecologic cancer cell panel viability, ATPlite luminescence, 48 h, control line for the selectivity index; series mostly up to 57.5 µM
# Procedure, shortened: as §1
# JEG-3 = test: as above; conditions: Gynecologic cancer cell panel viability, ATPlite luminescence, 48 h; series mostly up to 57.5 µM
# Procedure, shortened: as §1
# PA-1 = test: as above; conditions: Gynecologic cancer cell panel viability, ATPlite luminescence, 48 h; series mostly up to 57.5 µM
# Procedure, shortened: as §1
# SKOV3 = test: as above; conditions: Gynecologic cancer cell panel viability, ATPlite luminescence, 48 h; series mostly up to 57.5 µM
# Procedure, shortened: as §1
# Tov-21-G = test: as above; conditions: Gynecologic cancer cell panel viability, ATPlite luminescence, 48 h; series mostly up to 57.5 µM
# Procedure, shortened: as §1
# [1] = Drug repurposing screens with cells derived from glioblastoma tumor samples (AID 1345199); conditions: GBM patient neurospheres viability, ATP luminescence, 48 h; further: nearly all actives have a fitted effect of over 40% in size; further: potency means the concentration at half of the fitted maximal effect
# Procedure, shortened: (§2)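 Four patient lines of CD133+ GBM neurospheres were screened at several concentrations; hits were retested in those lines plus three slower-growing GBM lines, using 48-hour treatment and ATP-based viability.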
# astro = test: as above; conditions: viability, ATP luminescence, 48 h; series mostly up to 45.9 µM
# Procedure, shortened: as §2
# CAOV3 = test: Primary qHTS to identify gynecologic anti-cancer compounds using libraries of approved drugs and bioactive compounds (AID 1345084); conditions: Gynecologic cancer cell panel viability, ATPlite luminescence, 48 h; series mostly up to 57.5 µM; further: nearly all actives have a fitted effect of over 55% in size; further: potency means the concentration at half of the fitted maximal effect
# Procedure, shortened: as §1
# Es-2 = test: as above; conditions: Gynecologic cancer cell panel viability, ATPlite luminescence, 48 h; series mostly up to 57.5 µM
# Procedure, shortened: as §1
# OV90 = test: as above; conditions: Gynecologic cancer cell panel viability, ATPlite luminescence, 48 h; series mostly up to 57.5 µM
# Procedure, shortened: as §1
# Tov112D = test: as above; conditions: Gynecologic cancer cell panel viability, ATPlite luminescence, 48 h; series mostly up to 57.5 µM
# Procedure, shortened: as §1
# [2] = molecular target: Nuclear receptor subfamily 1 group I member 2 (Rattus norvegicus) (UniProt Q9R1A7); test: qHTS assay for small molecule activators of the rat pregnane X receptor (rPXR) signaling pathway (AID 651751; call rule not given here); conditions: rPXR reporter cells, luciferase (One-Glo), 24 h
# [3] = at 45.9 µM (top of the series), tumour line B
# [4] = at 46.1 µM (top of the series), tumour line C
# [5] = at 45.9 µM (top of the series), tumour line D
# [6] = at 46 µM (top of the series), tumour line A
# Nuclear receptor subfamily 1 group I member 2 (Rattus norvegicus), sequence (Q9R1A7 whole entry, looked up): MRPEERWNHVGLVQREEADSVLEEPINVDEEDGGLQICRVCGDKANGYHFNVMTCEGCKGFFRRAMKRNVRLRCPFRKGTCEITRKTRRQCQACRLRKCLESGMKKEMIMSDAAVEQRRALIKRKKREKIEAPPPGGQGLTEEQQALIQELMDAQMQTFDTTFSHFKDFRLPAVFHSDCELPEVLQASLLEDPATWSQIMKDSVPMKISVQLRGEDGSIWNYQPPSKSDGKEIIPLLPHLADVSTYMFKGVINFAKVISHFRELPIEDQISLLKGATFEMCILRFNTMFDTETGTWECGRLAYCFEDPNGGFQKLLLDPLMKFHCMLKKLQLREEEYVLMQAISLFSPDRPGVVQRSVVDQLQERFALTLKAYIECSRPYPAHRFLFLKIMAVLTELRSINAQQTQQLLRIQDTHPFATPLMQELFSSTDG
structure (smiles),measurement,setting,value
CC(=O)Nc1ccn(C2COC(COC(=O)c3ccccc3)O2)c(=O)n1 (stereo not given),Potency,C33A,inactive
same,Potency,CASKI,inactive
same,Potency,HeLa,inactive
same,Potency,Hek293T,inactive
same,Potency,JEG-3,inactive
same,Potency,PA-1,inactive
same,Potency,SKOV3,inactive
same,Potency,Tov-21-G,inactive
same,"activity, negative = cell killing",[1]; [3],-21.5%
same,"activity, negative = cell killing",[1]; [4],-14.9%
CC(=O)Oc1ccc(C2(c3ccc(OC(C)=O)cc3)Oc3ccccc3NC2=O)cc1,Potency,C33A,inactive
same,Potency,PA-1,31.6 µM (active)
same,Potency,Tov-21-G,22.4 µM (active)
same,"activity, negative = cell killing",[1]; [3],-28.4%
same,Potency,[1]; tumour line A,22.4 µM (active)
C[N+](C)(C)CCO,"activity, negative = cell killing",[1]; [3],-20.6% and -4.58%
same,"activity, negative = cell killing",[1]; [5],-15.3% and -5.56%
same,"activity, negative = cell killing",[1]; [6],-28.3% and -25.4%
same,"activity, negative = cell killing",[1]; [4],20.9% and 13.7%
same,Potency,astro,inactive
C[C@@H](O[C@H]1OCCN(Cc2n[nH]c(=O)[nH]2)[C@H]1c1ccc(F)cc1)c1cc(C(F)(F)F)cc(C(F)(F)F)c1,Potency,C33A,inactive
same,Potency,CAOV3,inactive
same,Potency,CASKI,inactive
same,Potency,Es-2,inactive
same,Potency,Hek293T,inactive
same,Potency,JEG-3,inactive
same,Potency,OV90,inactive
same,Potency,PA-1,inactive
same,Potency,Tov-21-G,inactive
COc1ccc(-n2nc(CCC(=O)N(C)O)cc2-c2ccc(Cl)cc2)cc1,Potency,C33A,inactive
same,Potency,CAOV3,inactive
same,Potency,CASKI,inactive
same,Potency,HeLa,inactive
same,Potency,Hek293T,inactive
same,Potency,SKOV3,31.6 µM (active)
same,Potency,Tov112D,inactive
Clc1ccc2c(c1)N=C(N1CCNCC1)c1ccccc1N2,Potency,C33A,inactive
same,Potency,CAOV3,inactive
same,Potency,CASKI,inactive
same,Potency,Es-2,inactive
same,Potency,HeLa,inactive
same,Potency,Hek293T,inactive
same,Potency,JEG-3,inactive
same,Potency,PA-1,inactive
same,Potency,Tov-21-G,inactive
same,Potency,Tov112D,inactive
Cc1cccc(N(C)C(=S)Oc2ccc3c(c2)C2CCC3C2)c1 (stereo not given),Potency,C33A,inactive
same,Potency,CAOV3,inactive
same,Potency,CASKI,inactive
same,Potency,HeLa,inactive
same,Potency,Hek293T,inactive
same,Potency,JEG-3,inactive
same,Potency,OV90,35.5 µM (active)
same,Potency,PA-1,inactive
same,Potency,SKOV3,inactive
same,Potency,Tov-21-G,inactive
same,Potency,Tov112D,inactive
COC(=O)[C@H]1[C@H]2C[C@@H]3c4[nH]c5cc(OC)ccc5c4CCN3C[C@H]2C[C@@H](OC(=O)/C=C/c2ccc(O)c(OC)c2)[C@@H]1OC,Potency,C33A,inactive
same,Potency,CASKI,inactive
same,Potency,Es-2,inactive
same,Potency,HeLa,inactive
same,Potency,Hek293T,inactive
same,Potency,OV90,31.6 µM (active)
same,Potency,PA-1,inactive
same,Potency,SKOV3,35.5 µM (active)
same,Potency,Tov112D,inactive
O=C1NC(=O)/C(=C/c2ccc3c(c2)OC(F)(F)O3)S1,Potency,C33A,inactive
same,Potency,CAOV3,inactive
same,Potency,CASKI,inactive
same,Potency,Hek293T,inactive
same,Potency,SKOV3,inactive
same,Potency,Tov-21-G,inactive
same,Potency,Tov112D,inactive
NC(N)=NCCCCN=C(N)N,"activity, negative = cell killing",[1]; [3],-8.5%
same,"activity, negative = cell killing",[1]; [5],-4.71%
same,"activity, negative = cell killing",[1]; [6],-10%
same,"activity, negative = cell killing",[1]; [4],-21.5%
same,Potency,astro,inactive
O=C1NC2CCCCN2C12CCN(CCCN1c3ccccc3CCc3ccc(Cl)cc31)CC2 (stereo not given),Potency,C33A,inactive
same,Potency,HeLa,inactive
same,Potency,JEG-3,inactive
same,Potency,Tov-21-G,inactive
same,Potency,astro,20 µM (active)
Nc1ccc(O)cc1,Potency,C33A,inactive
same,Potency,CASKI,inactive
same,Potency,Es-2,inactive
same,Potency,Hek293T,inactive
same,Potency,JEG-3,inactive
same,Potency,OV90,inactive
same,Potency,PA-1,inactive
same,Potency,SKOV3,inactive
same,Potency,Tov-21-G,inactive
same,Potency,Tov112D,inactive
same,Potency,astro,35.5 µM (active)
same,max response,[2],4.17%
C=CCNc1nc(NCC=C)nc(N2CCN(C(c3ccc(F)cc3)c3ccc(F)cc3)CC2)n1,Potency,C33A,inactive
same,Potency,CASKI,inactive
same,Potency,Es-2,inactive
same,Potency,HeLa,inactive
same,Potency,JEG-3,inactive
same,Potency,PA-1,inactive
same,Potency,Tov-21-G,inactive
same,Potency,Tov112D,inactive
O=[N+]([O-])c1ccc(-c2nc(-c3ccc(F)cc3)c(-c3ccncc3)[nH]2)cc1,Potency,C33A,inactive
same,Potency,CASKI,inactive
same,Potency,Es-2,inactive
same,Potency,HeLa,inactive
same,Potency,Hek293T,inactive
same,Potency,JEG-3,inactive
same,Potency,OV90,inactive
same,Potency,PA-1,inactive
same,Potency,Tov-21-G,inactive
same,Potency,Tov112D,inactive
NC(=O)C1(N2CCCCC2)CCN(CCCN2c3ccccc3CCc3ccc(Cl)cc32)CC1,Potency,C33A,25.1 µM (active)
same,Potency,OV90,22.4 µM (active)
CN(C)c1cc2c(Nc3ccc4c(cnn4Cc4ccccc4)c3)ncnc2cn1,Potency,C33A,inactive
same,Potency,CAOV3,inactive
same,Potency,CASKI,inactive
same,Potency,Es-2,inactive
same,Potency,HeLa,inactive
same,Potency,Hek293T,inactive
same,Potency,JEG-3,inactive
same,Potency,OV90,inactive
same,Potency,SKOV3,inactive
same,Potency,Tov-21-G,inactive
same,Potency,Tov112D,inactive
CCOC(=O)c1ccc(O)c(O)c1,Potency,C33A,inactive
same,Potency,CAOV3,inactive
same,Potency,CASKI,inactive
same,Potency,Es-2,inactive
same,Potency,HeLa,inactive
same,Potency,Hek293T,inactive
same,Potency,JEG-3,inactive
same,Potency,OV90,inactive
same,Potency,Tov-21-G,inactive
same,Potency,Tov112D,inactive
CCN(CC)CCNC(=O)c1ccc(NS(C)(=O)=O)cc1,"activity, negative = cell killing",[1]; [3],-2.38%
same,"activity, negative = cell killing",[1]; [5],-14.7%
same,"activity, negative = cell killing",[1]; [4],-3.28%
same,Potency,astro,inactive
C/C(=C(/OCCOc1ccc(Cl)cc1)c1ccc(Cl)cc1Cl)n1ccnc1,Potency,C33A,inactive
same,Potency,CASKI,inactive
same,Potency,Es-2,inactive
same,Potency,HeLa,inactive
same,Potency,Hek293T,inactive
same,Potency,JEG-3,inactive
same,Potency,OV90,inactive
same,Potency,PA-1,inactive
same,Potency,SKOV3,inactive
same,Potency,Tov-21-G,inactive
same,Potency,Tov112D,inactive
CC[N+]1(CC)CCC(=C(c2ccccc2)c2ccccc2)C1C (stereo not given),Potency,C33A,inactive
same,Potency,CAOV3,inactive
same,Potency,CASKI,inactive
same,Potency,Es-2,inactive
same,Potency,HeLa,inactive
same,Potency,Hek293T,inactive
same,Potency,OV90,inactive
same,Potency,Tov-21-G,inactive
same,Potency,Tov112D,inactive
same,Potency,astro,inactive
Nc1ncnc2n[nH]c(Nc3ccc(F)cc3)c12,Potency,PA-1,25.1 µM (active)
CN1CCCN(C(c2ccccc2)c2ccc(Cl)cc2)CC1 (stereo not given),Potency,C33A,inactive
same,Potency,Es-2,inactive
same,Potency,HeLa,inactive
same,Potency,JEG-3,inactive
same,Potency,PA-1,inactive
same,Potency,Tov-21-G,inactive
same,Potency,Tov112D,31.6 µM (active)
same,"activity, negative = cell killing",[1]; [4],-12.3%
same,Potency,[1]; tumour line A,4.47 µM (active)
same,Potency,[1]; tumour line B,35.5 µM (active)
same,Potency,[1]; tumour line D,20 µM (active)
COC(=O)C1=CO[C@@H](O)[C@@H]2C(CO)=CC[C@H]12,Potency,C33A,inactive
same,Potency,CASKI,inactive
same,Potency,Es-2,inactive
same,Potency,HeLa,inactive
same,Potency,Hek293T,inactive
same,Potency,JEG-3,inactive
same,Potency,OV90,inactive
same,Potency,PA-1,inactive
same,Potency,SKOV3,inactive
same,Potency,Tov-21-G,inactive
same,Potency,Tov112D,inactive
CCCC(=O)O[C@]1(C(=O)CCl)[C@@H](C)C[C@H]2[C@@H]3CCC4=CC(=O)C=C[C@]4(C)[C@@]3(F)C(=O)C[C@@]21C,Potency,C33A,inactive
same,Potency,CASKI,inactive
same,Potency,Es-2,inactive
same,Potency,HeLa,inactive
same,Potency,JEG-3,inactive
same,Potency,OV90,inactive
same,Potency,PA-1,inactive
same,Potency,Tov-21-G,inactive
same,Potency,Tov112D,inactive
CC(C(O)c1ccccc1)N(C)CCOC(c1ccccc1)c1ccccc1 (stereo not given),Potency,Es-2,inactive
same,Potency,HeLa,inactive
same,Potency,PA-1,inactive
same,Potency,SKOV3,20 µM (active)
same,Potency,Tov-21-G,inactive
same,Potency,Tov112D,inactive
same,Potency,astro,inactive
